Bioassay records (PubChem BioAssay)
HSP90 inh = HSP90 inhibitors, primary screen, cell lysate, luminescence; 290,000 compounds, 0.91% hits; Rabbit reticulocyte lysate, luciferase refolding luminescence, 3 h; inhibition, % at 5.6 µM;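 active = inhibition above the screen-wide mean plus 3 SD, computed separately per campaign, cut at about 16% in these data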;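 also: 0% = DMSO wells and 100% = 60 µM geldanamycin wells; inhibitors lower the luminescence because luciferase stays unfolded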
aSyn UTR inh = MLPCN primary screen, SNCA 5' untranslated region | alpha-synuclein 5'UTR reporter, inhibitor activity | inhibition, % (tested at 7.5 µM) | 300,000 compounds, 0.82% hits | AID 1813, 2009; in the data active = inhibition above about 60%;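 also: H4 neuroglioblastoma cells stably carrying SNCA 5'UTR luciferase fusion; 0% = DMSO wells and 100% = positive control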
TROY NFkB inh = inhibitors of TROY-driven NF-kB signaling, primary screen, Q293 LMP1-TROYcd cells, NF-kB luciferase, uHTS. inhibition, % at 10 µM. 360,000 compounds, 0.98% hits. Q293 LMP1-TROYcd NF-kB luciferase reporter, 4 h;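 active = compounds whose plate-normalised and pattern-corrected inhibition of the luciferase reporter signal at the single screening dose is 50% or more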
C8 TRAIL sens = viability loss with TRAIL in NB7+C8 cells, primary screen, TRAIL sensitizer project, cell-based, ATPlite luminescence | inhibition (viability loss, TRAIL sensitization), % at 10 µM | AID 624354, 2012 | 360,000 compounds, 1% hits;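 active = compounds causing at least 50% loss of cell viability in the single-dose screen, relative to plate controls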
TWEAK Fn14 block = inhibitors of TWEAK-Fn14 signaling, primary screen, luciferase reporter cells, uHTS; TWEAK-stimulated Fn14 reporter cells, luciferase luminescence, 8 h; inhibition, % at 10 µM; 360,000 compounds, 2% hits; AID 1159606, 2016; in the data active = inhibition above about 50%
HIF-2a block = HIF-2a reporter inhibitors, primary screen, luminescence, 786-0 RCC cells. 786-0 RCC cells HIF-2a reporter, luciferase luminescence, overnight. inhibition, % at 18.8 µM. 360,000 compounds, 0.72% hits;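 active = inhibition of the luminescence signal of 40% or more relative to plate controls, in a single-dose primary screen at 18.75 µM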
Starred values were filed as active, the others as inactive; / = no result shown; ! = a repeat was not active. Compounds with a hit are over-represented: about 3.9% of the library has one in this group of screens.

SMILES	HSP90 inh	aSyn UTR inh	TROY NFkB inh	C8 TRAIL sens	TWEAK Fn14 block	HIF-2a block
O=C(O)c1ccc(C2(c3ccc(C(=O)O)cc3)OC(=O)c3ccccc32)cc1	3.0	-7.1	-11.4	-0.1	7.1	15.5
OC(CNCC1CCCO1)Cn1c2ccc(Cl)cc2c2cc(Cl)ccc21 (configuration not stated)	1.7	4.1	-20.4	40.7	3.0	17.7
CC(C)(C)Cc1c(-c2ccc(C#N)cc2)nc2ccc(Cl)cn12	/	/	-32.3	1.9	-15.7	-26.1
O=C(Nc1nsc(-c2ccccc2)n1)c1cccs1	8.3	-45.7	-12.8	51.2*	37.6	-170.6
COC(=O)c1ccc(NCc2c(O)ccc(O)c2Br)cc1Cl	/	/	23.2	24.5	79.6*	-4.8
Oc1cccc2c(NC(=S)Nc3ccc(SC(F)F)cc3)cccc12	13.2	-49.6	63.7*	6.3	60.2*	-41.1
O=C(Cn1cnc2c(OCc3ccccc3)ncnc21)NCCc1c[nH]c2ccccc12	/	/	1.0	7.0	0.2	-19.1
CCCc1cc(-c2nc(N)ncc2-c2ccc3c(c2)OCCCO3)c(O)cc1OC	5.4	61.7*	24.9	-10.6	34.0	31.7
O=S(=O)(Nc1ccc(F)cc1Cl)c1ccc(-c2cnc(C3CC3)o2)cc1	-0.6	67.6*	52.2*	17.9	21.7	20.1
O=C(Nc1ccc2c(c1)OCCO2)NC1CCCCC1	10.3	-55.3	-1.4	54.9*	15.4	-164.6
Brc1cc2c(cc1C1OCCCO1)OCO2	/	/	10.1	-20.4	1.2	12.3
Cc1ccccc1N=CC1=C(O)c2ccccc2C1=O	9.7	-138.4	77.9*	90.0*	105.8*	-13.0
O=C(NCc1cccc(C(F)(F)F)c1)c1[nH]c(C(F)(F)F)nc1-c1ccccc1	/	/	48.0	2.5	8.7	-3.7
CC(=O)/C=C(/C)NC(Cc1c[nH]c2ccccc12)C(=O)O (configuration not stated)	4.0	-25.6	50.7*!	19.9	1.1	-4.3
Cc1ccc(NC(=O)CNC(=O)c2ccc3c(c2)OCO3)nc1	0.9	-19.0	-18.0	-7.3	2.7	-6.9
CCn1cnc2cc(NCc3ccc(N(C)C)cc3)ccc21	6.2	-51.0	67.2*	19.5	65.2*	-185.8
CCCNC(=O)c1ccc2c(=O)c(O)c(-c3ccc(F)cc3)[nH]c2c1	/	80.7*	-5.4	3.8	-27.0	35.1
Cc1c(CCC(=O)N[C@@H](C)C(=O)O)c(=O)oc2cc3oc4c(c3cc12)CCCC4	2.6	70.7*	-10.6	-11.7	37.8	75.7*
O=c1[nH]c(=S)[nH]c2c1[C@H](CCc1cccc(Cl)c1)O[C@H](C1CCCC1)C2	/	/	20.1	18.1	2.0	1.2
CCCn1cnc2cc(NCc3ccc(Br)cc3)ccc21	-2.5	-93.1	38.5	8.6	19.4	-291.6
CCN=c1scc(-c2ccc(F)cc2)n1/N=C/c1ccccn1	-5.4	-73.0	-20.7	16.2	24.2	-348.8
Cc1ccc(C(=O)/C=C/c2ccc(F)cc2)o1	-2.0	-51.0	-68.7	3.6	-2.6	-49.2
O=C(O)c1ccc(C(=O)C(=O)c2ccccc2)cc1	-0.8	23.3	1.8	-14.0	-5.1	12.4
Cc1cc(NC(=O)CCS(=O)(=O)c2nc(-c3ccccc3)cc(C(F)(F)F)n2)no1	/	/	56.2*	-1.5	53.9*	64.8*
COc1ccc(N=CC2=C(O)c3ccccc3C2=O)c(OC)c1	33.3*	62.5*	82.9*	91.5*	102.4*	55.3*
